Results taken from ChEMBL document CHEMBL3988442, “University of Dundee, Small-Polar-MMV Screening Library” (2021).
Out of some 69,000 compounds screened, about 950 (1.4%) showed an effect of 50% or more. The entries come from a sample that favours strong results as a whole.

The compounds below were run on Mycobacterium tuberculosis (assay: Cornell M. t heat shock assay; note: in the data most compounds retested in dose-response had high values).
Assay type: functional, organism-based
Parameters: dose or concentration left out as unconfirmed

SMILES | Percent Effect
O=C(N1CCOCC1)N1C(CN2CCOCC2)[C@]2(O)CC[C@H]1CC2 (stereo partly drawn) | 2.205%
Cc1cnc(CNC(=O)[C@@]23CCO[C@@H]2CCN(c2ncccn2)C3)cn1 | 39.63%
Cc1cnc(CN2CCCCC2c2nc(-c3ccccc3)no2)cn1 (stereo not drawn) | 5.875%
Cc1ccc(CN2CC[C@H]3OCC[C@@H](C(=O)NC4CC4)[C@@H]3C2)o1.O=C(O)C(F)(F)F | -2.405%
CNS(=O)(=O)CC(=O)N1CC2(CCCC2)c2c(F)cccc21 | 13.66%
Cc1ncc(CN(C)Cc2nc3cc(Cl)ccc3n2C)s1 | 61.31%
O=C(O)C(F)(F)F.O=C(O)C(F)(F)F.O=C(O)C(F)(F)F.c1ccc(COC[C@H]2CC[C@H]3[C@H](CCN3Cc3ccccn3)O2)nc1 | 4.762%
CCOc1ccc(Cl)cc1C1CCCN1.Cl (stereo not drawn) | -11.35%
CC(=O)NCc1noc2c1CN(Cc1cccs1)CC2 | 18.13%
CCCn1cc(-c2cc(-c3cnc(OC)nc3)c(C#N)c(N)n2)c(C)n1 | 100.5%
Cc1cnn(CC2CN(CCS(=O)(=O)C(F)(F)F)CCO2)c1 (stereo not drawn) | 85.56%
CCN1CCC2(CCN(c3ncccn3)CC2)C1=O.O=C(O)C(F)(F)F | -1.865%
CSCC[C@@H](CO)Nc1ccc(-c2nc(-c3ccccc3F)no2)cn1 | -33.46%
CN(C)C(=O)C1OC2(CCNCC2)c2ccccc21.O=C(O)C(F)(F)F (stereo not drawn) | -39.36%
Fc1cccc(Cl)c1CNCCCOc1ccccn1 | -11.57%
COc1cc(C(=O)Nc2nc(C)no2)ccc1OC1CCCC1 | -1.479%
c1ccc2nc(N3CCOC(Cn4cccn4)C3)cnc2c1 (stereo not drawn) | -17.06%
CNC(=O)CCCNc1cc(C)nc2cc(C)nn12 | -5.305%
COc1ccccc1CN1C[C@@H]2COC[C@]2(COCc2ccncc2)C1.O=C(O)C(F)(F)F.O=C(O)C(F)(F)F | -12.91%
c1ccc(COc2ccccc2CNC2CCc3ncnn3C2)cc1 (stereo not drawn) | 4.249%
COc1cc(C)sc1C(=O)NCCC(=O)N(C)c1ccccc1 | 0.1249%

SMILES | Percent Effect
CCOCCCn1c(NC(=O)c2cnn(C)c2)nc2ccccc21 | 44.67%
Cc1cccc2c1OCCCC2NCc1nnc2n1CCCCC2 (stereo not drawn) | -4.885%
CNC(=O)C1CCN(Cc2nc(-c3ccc(SC)cc3)oc2C)C1 (stereo not drawn) | 12.81%
CS(=O)(=O)N1CC[C@H]2OCC[C@@]2(C(=O)NCc2ccccn2)C1.O=C(O)C(F)(F)F | 65.18%
CC[C@]12CN3C[C@](CC)(CN(C1)C3c1[nH]c(=O)[nH]c(=O)c1C)C2=O (stereo partly drawn) | 72.7%
NC[C@H]1CC[C@H](C(NC(=O)c2ccccc2)c2ccccn2)CC1 (stereo partly drawn) | 15.73%
O=C(c1cccc2cccnc12)N1CC[C@@]2(CCCO2)[C@@H](O)C1 | 50.53%
CC(C)C(=O)Nc1cc(C(=O)NC2CC(C)(C)NC(C)(C)C2)nn1C | -49.16%
COc1cc2cc(C)c(SCCN3CCCCC3)nc2cc1OC.Cl | 8.064%
Cc1ccc(N2CC[C@@H]3[C@@H]2CCN3C(=O)Cc2cccs2)nn1.O=C(O)C(F)(F)F | 1.861%
Cc1cnc(CNc2c(F)cccc2-n2cccn2)o1 | 105%
COCCN(C)c1ccc(NCc2cccnc2)nc1 | 21.66%
Cc1ccc(N2CCO[C@H]3CN(Cc4cnn(C)c4)C[C@H]32)nn1.O=C(O)C(F)(F)F.O=C(O)C(F)(F)F | 3.052%
CN(C)CCn1c2c(ccc1=O)CCN(Cc1cnn(C)c1)CC2.O=C(O)C(F)(F)F.O=C(O)C(F)(F)F | 10.2%
Cc1ccc2c(c1)CCC2NCc1c(C)nn(C)c1N1CCOCC1.Cl (stereo not drawn) | -16.61%
CC(=O)NC1CCN(c2cnc(C3CCNCC3)cn2)CC1.Cl | -24.22%
Cc1ccc2nc(C3CCCN3Cc3csc(C)n3)[nH]c2c1 (stereo not drawn) | 87.71%
O=C(O)C(F)(F)F.O=C(c1ncccn1)N1CCC[C@]2(C[C@@H](Oc3ncccc3F)CO2)C1 | -26.7%
CCc1cnc(N)nc1NCc1ccc(OC)c(OC)c1 | 5.948%
O=C(C1NCCc2[nH]cnc21)N1CCC2(CC1)CNc1ccccc12 (stereo not drawn) | 80.65%
O=c1[nH]c(-c2ccccn2)nc2c1CCN(S(=O)(=O)N1CCCC1)C2 | 87.3%

SMILES | Percent Effect
Cl.Cn1cc(C(=O)NCc2cncc3c2CCN(S(C)(=O)=O)C3)cn1 | 36.5%
c1ccc(-c2nc(CN3CCc4c(ncn4C4CC4)C3)cs2)cc1 | 62.99%
NC1(c2nc(-c3cccs3)cc(=O)[nH]2)CCCCC1 | -38.51%
CN(C)CCOCc1nnc2n1CCN(CC1CC1)CC2.O=C(O)C(F)(F)F.O=C(O)C(F)(F)F | -19.96%
Cn1cc(CN2C[C@H]3CCC[C@@]3(COc3ccccn3)C2)cn1.O=C(O)C(F)(F)F.O=C(O)C(F)(F)F | -2.585%
O=C(NCc1ccco1)[C@H]1CC[C@@H]2[C@@H](CCN2C2CCC2)O1.O=C(O)C(F)(F)F | -4.585%
CCn1ccnc1CNCC1CCCN1c1cccnn1 (stereo not drawn) | 2.735%
CCc1nnc2n1CC(CNCc1ccncc1)CC2 (stereo not drawn) | 102.6%
COc1coc(CN2CCCC(CCc3ccc(F)cc3)C2)cc1=O (stereo not drawn) | -2.405%
CCN(CC)C(=O)CN(C)C(=O)c1ccc(-c2ccsc2)nc1C | -2.005%
Cc1ccc(C(=O)N2[C@@H]3CC[C@H]2CN(C)C(=O)C3)c(=O)[nH]1 | -6.73%
Cl.Cn1nc(C2CCCN(Cc3ccc(F)c(F)c3)C2)c2nccnc21 (stereo not drawn) | -15.39%
N#CCCN(Cc1ccco1)C(=O)c1ccc(OCC2CC2)cc1 | 14.1%
CCC1=N[C@@]2(CC[C@@H]3CN(Cc4cccc(Cl)c4)C[C@@H]32)C(=O)N1C.O=C(O)C(F)(F)F | 32.88%
CN(Cc1ccco1)Cc1cncc2c1CCN(Cc1ccoc1)C2.Cl.Cl.Cl | -8.81%
Cc1cnn(CC2CCCN2Cc2ncc(-c3ccc(F)cc3)o2)c1 (stereo not drawn) | -10.3%
CC(C)n1c2ccccc2c2c1cc(C(=O)N(C)C)n2C(=O)N(C)C | 11.26%
Cc1cc(F)ccc1N1CCC(N2C[C@@H](C)[C@@](C)(O)C2)CC1 | 33.53%
CC(C)c1cc(NCC(C)N2CCCC2)n2nccc2n1 (stereo not drawn) | 19.07%
O=C(O)C(F)(F)F.O=C(O)C(F)(F)F.c1cncc(O[C@H]2CC[C@H]3[C@H]2OCCN3C2CCC2)c1 | -41.43%
Cc1ccc(CNC2CCCc3c2cnn3Cc2ccccc2)s1.Cl (stereo not drawn) | 52.93%
